Compounds without any hit were thinned out: in the full panel of roughly 79,000, 15% have a hit. A number with no mark means an inactive call. The source made the active and inactive calls. Cut-off read from the data, not from the text of the source: active = growth inhibition above about 70%; inactive = the rest.

Our source for the growth inhibition values is PubChem BioAssay (NCI).

Experiment [1] is described as follows: NCI Yeast Anticancer Drug Screen. Data for the rad50 strain (AID 155).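 Note: 0% = growth of vehicle-only cultures of the same strain.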 To be noted: S. cerevisiae rad50 strain growth inhibition; at 50.0 µM; hits give high values. In short, it runs like this:
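Cells are treated with compound, grown, and their growth is then scored against vehicle-only cultures of the same repair-deficient yeast strain.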

Experiment [2] is described as follows: NCI Yeast Anticancer Drug Screen. Data for the mec2-1 strain (AID 157). To be noted: S. cerevisiae mec2-1 strain, at 50.0 µM, hits give high values. In short, it runs like this: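 mec2-1 yeast strain, carrying an alteration in DNA damage repair or cell cycle control, was exposed to compounds; growth inhibition was measured relative to vehicle-treated controls.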

Experiment [3] in a line: NCI Yeast Anticancer Drug Screen. Data for the sgs1 mgt1 strain (AID 161).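 Note: 0% = growth of cultures given vehicle only.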 Particulars: S. cerevisiae sgs1 mgt1 strain, at 50.0 µM, hits give high values. In a few lines:
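This yeast growth screen uses a strain with defined DNA-repair lesions; compound-treated growth is compared with vehicle-treated growth.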

Experiment [4] can be described thus: NCI Yeast Anticancer Drug Screen. Data for the cln2 rad14 strain (AID 165).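 Note: 0% = growth equal to vehicle treated cultures.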 To be noted: S. cerevisiae cln2 rad14 strain, at 50.0 µM, hits give high values. In short, it runs like this: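 Yeast carrying cln2 and rad14 alterations (cell cycle control and DNA damage repair) were exposed to compounds. Growth inhibition was measured against vehicle-treated controls.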

Experiment [5] can be described thus: NCI Yeast Anticancer Drug Screen. Data for the bub3 strain (AID 167). To be noted: S. cerevisiae bub3 mutant strain, at 50.0 µM, hits give high values. In a few lines:
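Part of a panel of yeast mutants defective in DNA damage repair or cell cycle regulation. Each strain is grown with compound, and inhibition is calculated relative to solvent-treated cultures.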

Experiment [6] is described as follows: NCI Yeast Anticancer Drug Screen. Data for the mlh1 rad18 strain (AID 175). To be noted: S. cerevisiae mlh1 rad18 strain growth inhibition; at 50.0 µM; hits give high values. In short, it runs like this: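 Growth inhibition of the yeast strain was measured after compound exposure and expressed relative to vehicle-treated controls. The strain carries defined defects in DNA damage repair.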

Consider `COc1ccc(C(O)(C(=O)O)c2ccc(OC)c(OC)c2)cc1OC`, for which the growth inhibition in experiment [1] was 5.6%; in experiment [2], -1.25%; in experiment [3] it was -1.7%; in experiment [4], -13.9%; in experiment [5], 8%; in experiment [6] it was 0.2%.

For `NS(=O)(=O)c1cc(N(CCCl)CCCl)c([N+](=O)[O-])cc1[N+](=O)[O-]`, the growth inhibition in experiment [1] is -72.8%; in experiment [2], -36.8%; in experiment [3], -12.5%; in experiment [4], 2.1%; in experiment [5], -16.1%; in experiment [6], -34.5%.

Regarding `COc1cc2c(c(OC)c1OC)CC1c3c(cc4c(c3-2)OCO4)CCN1C` (configuration not stated), the growth inhibition was -5.85% in experiment [1]; -31.5% in experiment [2]; -18.1% in experiment [3]; 13.7% in experiment [4]; 2.1% in experiment [5]; -17.3% in experiment [6].

Turning to `CC(C)(O)/C=C/C(=O)[C@](C)(O)[C@H]1[C@H](O)C[C@@]2(C)[C@@H]3CC=C4[C@@H](C[C@H](O)C(=O)C4(C)C)[C@]3(C)C(=O)C[C@]12C`, the growth inhibition in experiment [1] is 8.3%; in experiment [2] it was -14.6%; in experiment [3] it was -6.7%; in experiment [4], 0.55%; in experiment [5], -12.8%; in experiment [6], 1.8%.

As for `Cc1cc(F)ccc1[As](=O)(O)O`, the growth inhibition in experiment [1] was -0.55%; in experiment [2], -1.95%; in experiment [3] it was -3.25%; in experiment [4], -17.9%; in experiment [5] it was 5%; in experiment [6], 3.25%.

For `C(=NCCN1CCOCC1)=NC1CCCCC1`, the growth inhibition was -22.4% in experiment [1]; -3.25% in experiment [2]; -10.9% in experiment [3]; -21.1% in experiment [4]; -58.1% in experiment [5]; -16.1% in experiment [6].

Consider `O=c1[nH]c2ccccc2c(=O)n1-c1ccco1`, for which the growth inhibition was 4.2% in experiment [1]; -13.5% in experiment [2]; -9% in experiment [3]; -15.4% in experiment [4]; -25.1% in experiment [5]; -1.65% in experiment [6].

For the molecule `COc1ccc2[nH]cc(CCN(C)C)c2c1`, the growth inhibition is 4.8% in experiment [1]; -24.8% in experiment [2]; 1.85% in experiment [3]; 17.1% in experiment [4]; -1.6% in experiment [5]; -9.85% in experiment [6].

As for `O=C1OC[C@@H]2Cc3c([nH]c4ccccc34)[C@@H](c3cc(O)c(O)c(O)c3)N12`, the growth inhibition in experiment [1] is 12.1%; in experiment [2], -1.2%; in experiment [3] it was 20.8%; in experiment [4], 7.4%; in experiment [5], 10.7%; in experiment [6] it was -51.6%.

As to `C[P+]1(C)CCCCC1`, the growth inhibition in experiment [1] was 7.15%; in experiment [2], 12.8%; in experiment [3] it was 0.35%; in experiment [4] it was -2.7%; in experiment [5] it was -8.85%; in experiment [6] it was -17.1%.

Take `CN(C)C(=O)Oc1cc(O)cc([N+](=O)[O-])c1`: the growth inhibition in experiment [1] is -5.45%; in experiment [2], -11.1%; in experiment [3], -10.8%; in experiment [4], -6.35%; in experiment [5], 24.1%; in experiment [6] it was -28.1%.

With `CCC(OC(=O)C1C(C=C(C)C)C1(C)C)c1cc2c(cc1Cl)OCO2` (configuration not stated), the growth inhibition is -8.05% in experiment [1]; -19.1% in experiment [2]; -7.3% in experiment [3]; -13.3% in experiment [4]; -10.7% in experiment [5]; -20.8% in experiment [6].

`CCCCCCNC(=O)CBr`: the growth inhibition in experiment [1] is 34.6%; in experiment [2], 4.55%; in experiment [3], 14.6%; in experiment [4] it was 3.4%; in experiment [5] it was 16.8%; in experiment [6], 30%.

For `CC(=O)OC1CCC2(CO)C(CCC3C4CCC(=O)C4(C)CCC32)C1` (configuration not stated), the growth inhibition is 14.1% in experiment [1]; -4.25% in experiment [2]; 0.3% in experiment [3]; 11.9% in experiment [4]; 5.3% in experiment [5]; 21.8% in experiment [6].

With `Fc1cccc2cc3cccc[n+]3cc12`, the growth inhibition is 5.6% in experiment [1]; 6.65% in experiment [2]; 3.55% in experiment [3]; -36.3% in experiment [4]; 15.6% in experiment [5]; -1.8% in experiment [6].

Consider `COc1cc(C2c3cc4c(cc3OC(C)(O)C2C(C)=O)OCO4)cc(OC)c1OC` (configuration not stated), for which the growth inhibition was -10.2% in experiment [1]; -0.15% in experiment [2]; 3.9% in experiment [3]; -18.6% in experiment [4]; -1.1% in experiment [5]; -7.45% in experiment [6].

On to `[Cl][Pt][Cl].c1ccc([PH+](c2ccccc2)c2ccccc2)cc1.c1ccc([PH+](c2ccccc2)c2ccccc2)cc1`, for which the growth inhibition is -1.7% in experiment [1]; 4.75% in experiment [2]; -4.95% in experiment [3]; -6.6% in experiment [4]; -1.6% in experiment [5]; -16.9% in experiment [6].

Take `CCC[As](=O)(O)c1ccc(Cl)cc1`: the growth inhibition in experiment [1] was 88.5% (active); in experiment [2], 99.5% (active); in experiment [3] it was 99.2% (active); in experiment [4], 73.5% (active); in experiment [5], 94.7% (active); in experiment [6], 99.2% (active).

`COc1cccc(N2CCNCC2)c1`: the growth inhibition in experiment [1] was -5.2%; in experiment [2] it was -12.6%; in experiment [3] it was 12.4%; in experiment [4], 4.2%; in experiment [5], -6.6%; in experiment [6], 25.1%.

On to `CC(C)=CCC/C(C)=N\N=C(N)N`, for which the growth inhibition is 5.35% in experiment [1]; -8.65% in experiment [2]; -13.2% in experiment [3]; -20.5% in experiment [4]; -2.8% in experiment [5]; -15.6% in experiment [6].

Consider `O=NN(Cc1ccccc1)Cc1ccccc1`, for which the growth inhibition in experiment [1] was 2.55%; in experiment [2] it was 0.1%; in experiment [3] it was 3.1%; in experiment [4], 0.5%; in experiment [5], 8.6%; in experiment [6] it was 21.4%.

On to `CC(C)CCCC(C)CCC1C(=O)NC(=S)NC1=O` (configuration not stated), for which the growth inhibition in experiment [1] is 8.45%; in experiment [2], 10.2%; in experiment [3], -4.4%; in experiment [4], 1.75%; in experiment [5] it was -3.05%; in experiment [6] it was 32.1%.
